UBC9 SUMO inh – SUMOylation inhibition; P63279; HTRF SUMOylation assay, SAE1/SAE2 + UBC9, in vitro; inhibition, % at 35 µM; 0.36% of 290,000 active; AID 2006; in the data active = inhibition above about 50%, passing the limit was not always enough
Target sequence (P63279 whole entry, looked up): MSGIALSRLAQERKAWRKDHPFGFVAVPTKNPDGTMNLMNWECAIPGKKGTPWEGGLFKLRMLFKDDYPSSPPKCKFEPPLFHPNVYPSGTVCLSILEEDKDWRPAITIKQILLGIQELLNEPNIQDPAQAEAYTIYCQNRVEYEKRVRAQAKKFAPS
S1P4 antag – blocks the human S1P4 receptor; O95977; S1P4-expressing cells, antagonist mode, reporter read-out; inhibition, % at 4.98 µM; 0.26% of 220,000 active; AID 1510; in the data active = inhibition above about 29%;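 note: 0% = wells stimulated with agonist and 100% = vehicle wells without agonist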
p97 ATPase inh – blocks human p97 ATPase activity. P55072. recombinant p97 ATPase, Kinase-Glo ATP luminescence, 3 h. 0.42% of 220,000 active. inhibition, % at 8 µM; in the data active = inhibition above about 15%;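 note: 0% = DMSO vehicle and 100% = wells lacking enzyme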
S1P3 antag-1 – blocks the human S1P3 receptor; Q99500; CHO S1P3 NFAT-BLA reporter, FRET fluorescence, antagonist mode; inhibition, % at 4.98 µM; 0.27% of 170,000 active; AID 485;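 active = inhibition above the plate cutoff, the mean inhibition of test wells on that plate plus 3 SD, cut at about 28% in these data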;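 note: cells challenged with S1P at its EC80 of 0.8 µM; blue over green emission ratio from cleaved BLA substrate after 4 h stimulation; 0% = S1P-stimulated wells and 100% = unstimulated DMSO-only wells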
Target sequence (Q99500 whole entry, looked up): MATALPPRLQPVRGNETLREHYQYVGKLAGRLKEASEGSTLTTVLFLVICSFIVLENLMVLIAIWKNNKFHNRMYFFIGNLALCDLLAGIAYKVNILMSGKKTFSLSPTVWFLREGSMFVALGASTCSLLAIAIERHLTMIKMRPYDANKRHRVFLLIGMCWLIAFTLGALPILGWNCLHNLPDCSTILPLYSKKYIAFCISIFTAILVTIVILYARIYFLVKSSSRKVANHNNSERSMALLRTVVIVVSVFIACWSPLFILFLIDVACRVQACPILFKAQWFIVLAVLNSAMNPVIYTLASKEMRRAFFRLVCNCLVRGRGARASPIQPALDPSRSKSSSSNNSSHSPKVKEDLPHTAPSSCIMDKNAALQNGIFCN
DTT redox prof – compounds producing H2O2 with reducing agent – biochemical, NIH compound library profiling, artefact control for MLSCN library redox annotation, primary screen | DTT-dependent redox cycling H2O2, phenol red/HRP absorbance; 100% = 100 µM peroxide control, 0% = buffer | 0.03% of 200,000 active | activation, % at 10 µM;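 active = activation of at least 50% relative to the plate's high and low controls in the primary single-dose screen; inactive = activation below 50%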;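 note: compound incubated with DTT at 0.8 mM final as the reducing agent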
S1P4 agonist – activates the human S1P4 receptor | 0.35% of 220,000 active | S1P4-expressing cell line, agonist reporter assay | O95977 | activation, % at 4.98 µM; in the data active = activation above about 11%;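 note: 0% = DMSO vehicle and 100% = reference agonist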
S1P3 antag-2 – human S1P3 receptor antagonism, confirmation; inhibition, % at 4.98 µM; 30% of 240 active; AID 1429; CHO S1P3 NFAT-BLA reporter, FRET, antagonist mode; shares compounds with S1P3 antag-1;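 active = inhibition above the hit threshold that was computed for the earlier primary screen, cut at about 30% in these data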;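 note: 0% = S1P-stimulated wells and 100% = unstimulated DMSO-only wells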
The depositor's hits bear a star; . = no result shown. Sampled rows, rich in hits. Any-hit rate of the full collection: about 1.1%.

SMILES	UBC9 SUMO inh	S1P4 antag	p97 ATPase inh	S1P3 antag-1	DTT redox prof	S1P4 agonist	S1P3 antag-2
COC(=O)C1=CN(C(C)C)C=C(C(=O)OC)C1c1cccc(OC)c1	10.4	-6.8	0.0	5.7	2.1	7.2	.
O=[N+]([O-])c1ccc(C2=NN(c3ccccc3)C(c3ccco3)C2)cc1 (configuration not stated)	8.3	12.0	0.4	34.3*	.	-0.2	45.6*
Cc1nc(N)sc1C(=O)Nc1ccccc1	-3.9	-23.1	-3.7	.	2.2	-1.0	.
CC1Cc2ccccc2N1C(=O)NC1CC(=O)N(c2ccc3c(c2)OCCO3)C1 (configuration not stated)	4.7	1.2	-0.1	0.2	-0.4	1.0	.
C=CCNC(=S)Nc1ccc(Cl)c(S(=O)(=O)N2CCOCC2)c1	-1.0	-12.7	0.7	69.6*	7.3	1.3	-10.8
CC(=O)CCC(=O)OCC(=O)Nc1ccc(SC(F)F)cc1	-0.2	20.0	-8.9	43.2*	-1.9	-3.0	-9.9
CCOC(=O)/C(=N\Nc1cc(Cl)ccc1Cl)N1CCN(CC)CC1	-1.2	6.8	-1.5	5.4	0.7	0.2	.
Cc1cc(Nc2cccc(Cl)c2)nc(NCc2ccccc2)n1	-27.2	-27.2	5.6	32.1*	-0.6	0.7	10.2
O=C(OC(C(=O)Nc1cccc(C(F)(F)F)c1)c1ccccc1)C1CCCCC1 (configuration not stated)	-21.3	4.2	4.4	37.2*	1.1	-1.5	30.3*
Cc1ccc(NC(=O)C(OC(=O)c2ccc(F)cc2)c2ccccc2)cc1Cl (configuration not stated)	-4.8	-4.1	4.9	35.5*	0.9	-0.8	54.5*
Cc1ncc(CN2CCC(C(=O)Nc3cccc(-c4cscn4)c3)CC2)cn1	9.0	.	.	.	.	.	.
O=C(O)CC(CC(=O)Nc1ccc(F)c(Cl)c1)c1ccc(Cl)cc1Cl (configuration not stated)	5.8	-14.2	1.2	59.1*	.	-0.1	-6.6
Cc1ccc(/C=N/Nc2ccc(C(=O)O)cc2)s1	-3.6	-29.6	-2.4	42.2*	0.2	0.6	-3.4
Cc1nc(C(C)NC(=O)CCc2nnc(-c3ccsc3)o2)cs1 (configuration not stated)	-0.5	0.3	1.2	37.8*	-0.8	1.1	-8.4
O=[N+]([O-])c1ccc(Cl)c2c1C1C=CCC1C(c1ccccn1)N2 (configuration not stated)	22.3	-2.8	8.0	-3.9	0.8	-1.3	.
CCC1Cc2c(nc(N)c3c(N)nc(N4CCOCC4)c(C#N)c23)O1 (configuration not stated)	27.5	-0.8	3.7	-8.3	0.1	0.4	.
CC1CCN(C(=O)c2cc3ccccc3cc2O)CC1	3.8	.	.	.	.	.	.
CCOC(=O)C(C)Oc1cccc2c(=O)n(CC(=O)NCc3ccccc3)ccc12 (configuration not stated)	-5.4	18.7	0.3	37.4*	.	-0.2	9.3
CCOC(=O)N=Nc1c2ccccc2c2nc3no[nH]c3nc12	15.3	-7.8	2.2	30.6*	-1.8	1.0	109.4*
CC(=O)N1CCc2cc(S(=O)(=O)CCC(=O)NCCc3ccccc3)ccc21	2.1	.	.	.	.	.	.
COc1ccc(-[n+]2c(C)cc(/C=C3\Sc4ccccc4N3C)cc2C)cc1	-12.0	-10.5	3.8	50.3*	0.2	-0.5	30.2*
CC(C)Oc1nc(-c2ccc(Cl)cc2)nc2ccccc12	-6.9	-2.9	-6.4	-3.9	.	-0.5	.
Nc1c(C(=O)O)sc2nc(-c3ccccc3)cc(-c3ccc(F)cc3)c12	28.4	-5.4	12.4	-1.0	.	0.0	.
CC(C)C(=O)NC(=S)Nc1ccc(S(=O)(=O)Nc2nccs2)cc1	0.4	-25.8	-2.6	28.2*	-1.8	-0.6	-19.9
Cc1ccc(C)c(NC(=S)Nc2cccc3cnccc23)c1	99.4	-5.6	4.3	-15.0	-0.2	-1.4	.
SMILES	UBC9 SUMO inh	S1P4 antag	p97 ATPase inh	S1P3 antag-1	DTT redox prof	S1P4 agonist	S1P3 antag-2
CC1=[N+](C)c2c(ccc3cccnc23)C1(C)C	89.6*	-38.6	4.3	29.1*	0.2	0.4	14.7
Cc1sc2ncnc(NCC3COc4ccccc4O3)c2c1C (configuration not stated)	-3.7	-15.6	2.0	32.1*	0.2	-2.7	33.0*
CC(Nc1ccc(Cl)cc1)c1cc(Cl)ccc1O (configuration not stated)	4.2	-1.6	-3.6	.	-0.6	1.2	.
Cc1cc(C)nc(SC2=CS(=O)(=O)c3ccccc32)n1	-6.9	-5.5	-3.7	9.3	0.6	-1.6	.
CN1CCc2c(n(CC(O)CN3CCN(CCO)CC3)c3ccccc23)C1=O (configuration not stated)	17.6	-29.0	0.9	40.9*	-0.1	1.9	-9.2
CN1CCN(c2ccc(S(=O)(=O)N3CCOCC3)cc2)CC1	7.1	.	.	.	.	.	.
CCCn1c(C)cc(/C=C(\C#N)C(=O)OCC(=O)Nc2ccc(OC)c(Cl)c2)c1C	21.4	-13.8	-2.0	92.1*	-0.4	3.0	-15.6
Cc1cccc(OCC(=O)Nc2ccc3c(c2)nc(CN2CCCCC2)n3C)c1	6.8	-17.0	2.0	30.5*	.	-0.8	-10.9
CCOC(=O)C(C)Oc1cccc2c(=O)n(CC(=O)NCc3ccc(F)cc3)ccc12 (configuration not stated)	31.3	-5.5	-4.8	34.9*	.	1.9	8.2
CCC(Cc1ccccc1)NC(=O)CCc1ccccc1 (configuration not stated)	11.9	.	.	.	.	.	.
CCN1/C(=C/C=C/c2oc3ccc(-c4ccccc4)cc3[n+]2CC)Oc2ccc(-c3ccccc3)cc21	32.6	9.7	8.4	31.2*	1.7	0.6	54.4*
COc1ccc(/C=C2/C(=O)N(c3ccccc3)N=C2C)cc1Br	32.0	.	.	.	.	.	.
c1ccc(-c2csc3ncnc(NCC4COc5ccccc5O4)c23)cc1 (configuration not stated)	-21.5	-1.3	-5.1	36.5*	0.8	0.1	17.1
COC(=O)C(C)(C)ONC(=O)Nc1ccccc1Cl	4.0	-1.1	2.4	39.0*	-2.1	1.8	-8.5
O=C(Nc1ccccc1)c1ccc2nc(-c3ccco3)c(-c3ccco3)nc2c1	.	-5.3	10.5	-40.4	2.4	0.8	.
CCCCc1cc(=O)oc2cc(O)ccc12	29.0	-15.8	4.7	-19.3	-1.3	0.1	.
Cc1nc2ccc([N+](=O)[O-])cc2nc1C	5.0	-13.5	-4.7	-20.9	1.2	0.0	.
C#CCNC(=O)C1=C[C@H](c2csc3ccccc23)C[C@H](OCCCCO)O1	1.3	-2.0	3.7	-16.6	-1.0	-0.5	.
O=C(N/N=C/c1ccc(O)cc1)Nc1cccc2nsnc12	18.8	-13.6	4.9	31.3*	-0.6	-1.4	3.9
COc1ccc(NC(=S)NNC(=O)C2CC2c2ccc(C)cc2)cc1 (configuration not stated)	-29.2	-11.5	-2.2	32.7*	0.2	-2.0	-15.5

Assay outcomes (PubChem)
